101 molecules from PubChem BioAssay AID1347076 (National Center for Advancing Translational Sciences (NCATS), 2019) can be followed below.

Each structure is given as a SMILES string. Screen size: about 400,000 compounds; about 13,000 (3.2%) were called active. Where a call stands in place of a potency, no number is given. Inconclusive results (about 18%) are left out. Calls come from the whole dose curve; as a rule, active = well fitted cell-killing curve with a large enough effect; inconclusive = small, poorly fitted or top-dose-only effect, or effect the other way; inactive = flat fitted curve, though single readings scatter. Many of the other results were omitted from the sample, so actives are more common in it than they were.
Potency is the fitted concentration of half-maximal effect.

The assay in a line: qHTS assay for MDR1-selective chemotherapeutics: Primary screen using the drug-selected MDR subline cells KB-V1. Note: nearly all actives have a fitted effect of over 60% in size. As to conditions: KB-V1 MDR cells viability, CellTiter-Glo, 72 h; series mostly up to 46.1 µM. Summed up:
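Drug-selected KB-V1 cells, grown in DMEM lacking phenol red with 10% FBS, receive compound titrations; after three days at 37 degrees C, surviving cell ATP is quantified by CellTiter-Glo luminescence and responses normalized and curve-fitted.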
For `Cc1ccc([C@@H]2CC(=O)[C@@H]3CN(S(=O)(=O)c4ccc(C)cc4)[C@H](c4ccccc4F)C[C@@H]3N2S(=O)(=O)c2ccc(Cl)cc2)cc1`, the Potency entry is “inactive”.
With `C/C=C/C(=O)Nc1ccc(N2CCN(c3ccc(C(F)(F)F)cn3)CC2)nc1` the entry was “inactive”; with `COc1cccc(NC(=O)CN(C)C(=O)Cc2ccc(Cl)cc2Cl)c1`, “inactive”.
For `C[C@H](CO)N1C[C@H](C)[C@@H](CN(C)C(=O)C2CCCCC2)OCc2cnnn2CCCC1=O`, the Potency result is “inactive”.
With `O=C(C[C@H]1CC[C@H]2[C@@H](COC[C@H](O)CN2C(=O)c2ccccn2)O1)N1CCN(c2ccccc2)CC1` the entry was “inactive”.
`Cc1ccc(NC(=O)Cn2cccc2C2=NC(c3ccccc3)CO2)c(C)c1` (stereo unspecified): the Potency was 16.4 µM (active).
As for `O=C(Nc1ncccc1O)c1ccc(C(=O)c2ccccc2)cc1`, the Potency is 23.1 µM (active).
The value for `NC(=O)Nc1ccc(/C=C/c2ccnc3ccccc23)cc1` was “inactive”; that for `O=S(=O)(Cc1ccc(Cl)cc1Cl)c1ccc(Cl)cc1` was 1.46 µM (active); that for `CCCNC(=O)c1cc(C2CCCCN2S(=O)(=O)c2cn(C)cn2)on1` (stereo unspecified) was “inactive”.
With `CCc1nc2ccc(C(=O)Nc3cccc(OC)c3)cn2c1N(CCC(C)C)CCN(C)C`, the Potency entry was “inactive”.
Consider `Cc1cc(NC(=O)CSc2nnnn2-c2ccc(F)cc2)no1`, for which the Potency result was “inactive”.
Regarding `COC(=O)c1c(-c2cccs2)csc1NC(=O)CSc1ncnc2sc(C)c(C)c12`, the Potency is 18.4 µM (active).
The value for `C[N+](C)(C)CCNC(=O)c1c[nH]c2ccccc12` was “inactive”; that for `COc1ccc(C)cc1N(CC(=O)N1CCCC1)S(=O)(=O)c1ccccc1` was “inactive”.
As for `Cc1ccc(C)c(NC(=S)NNC(=O)c2csc(C)c2)c1`, the Potency was 18.4 µM (active).
With `CCCCCCCNc1ccc(/C=C/c2ccnc3ccccc23)cc1` the entry was “inactive”.
With `CCN(CC)S(=O)(=O)c1ccc(N(C)Cc2cccc(OC)c2OC)nc1`, the Potency is 6.51 µM (active).
For `O=C(C[C@H]1C[C@H]2c3cc(NS(=O)(=O)c4ccc(F)cc4)ccc3O[C@H]2[C@H](CO)O1)NCc1cc(F)ccc1F`, the Potency entry was “inactive”.
`O=S(=O)(NCC(c1ccco1)N1CCOCC1)c1cc(F)ccc1F` (stereo unspecified): the Potency entry is “inactive”.
For `COc1ccccc1N1CCN(C(=O)c2c(-c3c(Cl)cccc3Cl)noc2C)CC1`, the Potency result was “inactive”.
Consider `CCc1ccc(-c2nn3c(C)nnc3s2)cc1NC(=O)c1ccc(-c2cccc(Cl)c2)o1`, for which the Potency result was “inactive”.
With `CC1(C(=O)NS(=O)(=O)c2cccc(F)c2)CCN1C(=O)c1cccc2ccccc12` (stereo unspecified), the Potency result was “inactive”.
With `Cc1nnc2n1N=C(c1ccccc1)CS2` the entry was “inactive”; with `CCCn1c(NCc2ccc(N(CC)CC)cc2)nc2ccccc21`, “inactive”; with `O=C(CNCc1ccc(F)cc1)Nc1ccccc1-c1ccccc1`, 13 µM (active).
Turning to `CNC(=S)N1N=C(c2ccccc2)CC1c1ccc(Br)cc1` (stereo unspecified), the Potency was 11.6 µM (active).
Take `CCOC(=O)N1CCN(C(=O)C[C@@H]2C[C@@]3(C(=O)OC)CCCCC=C3N(CCC3=CCCCC3)C2=O)CC1`: the Potency result is “inactive”.
In the case of `COc1ccc(S(=O)(=O)N2CCC(C(=O)NCCC(=O)NCCc3cccc(F)c3)CC2)cc1`, the Potency entry is “inactive”.
Consider `Cc1ccc(S(=O)(=O)N(Cc2cc3ccccc3[nH]c2=O)CC2CCCO2)cc1` (stereo unspecified), for which the Potency result is “inactive”.
With `C=CCc1ccc(OCCOc2cccc(/C=N/n3cnnc3)c2)c(OC)c1` the entry was “inactive”.
`CC(C)(O)C1=C[N+](=O)CC=C1`: the Potency result is “inactive”.
Turning to `COc1ccc(S(=O)(=O)N[C@@H]2C=C[C@@H](CC(=O)N3CCc4ccccc4C3)O[C@@H]2CO)cc1`, the Potency entry was “inactive”.
Consider `C[C@H]1CN([C@@H](C)CO)C(=O)c2cc(C3=CCCCC3)cnc2O[C@@H]1CN(C)C(=O)Cc1ccccc1`, for which the Potency entry is “inactive”.
The value for `CCC(C)NCCOCCOc1ccc(Br)cc1C` (stereo unspecified) was 20.6 µM (active); that for `CC(C)(O)C#Cc1ccc(CN2CCC(CO)(CCc3ccccc3)CC2)cc1` was “inactive”; that for `CCc1ccc(C(CNc2nc(C(F)(F)F)nc3ccccc23)N(C)C)cc1` (stereo unspecified) was 16.4 µM (active).
On to `COc1ccc(N(CC(=O)N2CCCCCC2)S(=O)(=O)c2ccccc2)cc1`, for which the Potency result is “inactive”.
`Cc1nc(C(F)(F)F)ccc1C(=O)N1CCC1(C)C(=O)NS(=O)(=O)c1ccc(F)cc1F` (stereo unspecified): the Potency entry is “inactive”.
For `O=C(c1ccc(S(=O)(=O)N2CCOCC2)cc1)N1CCN(c2ccccc2)CC1`, the Potency is 16.4 µM (active).
Take `Cc1ccc(C)c(N2CCN(C(=O)Cn3ncc4c(=O)oc5ccc(C)cc5c43)CC2)c1`: the Potency result is “inactive”.
For `C[C@@H]1CN([C@@H](C)CO)C(=O)c2c(c3ccccc3n2C)-c2ccccc2CO[C@H]1CN(C)C(=O)C1CC1`, the Potency entry is “inactive”.
As for `COC(=O)[C@]12CCCCC=C1N(Cc1ccco1)C(=O)[C@H](CC(=O)NCCCCc1ccccc1)C2`, the Potency result is “inactive”.
Take `CC1(C(=O)NCc2ccc3c(c2)OCO3)CCN1C(=O)Cc1cccc2ccccc12` (stereo unspecified): the Potency entry is “inactive”.
`Cc1cc(Nc2ccc(C(=O)N3CCCCC3)cc2)c2cccc(C)c2n1`: the Potency result is “inactive”.
For `Cc1ccc(C(=O)OCC(=O)NC2CCCCCCC2)cc1C`, the Potency entry is “inactive”.
In the case of `COc1ccccc1CNC(=O)NCc1noc2ccc(C)cc12`, the Potency result was “inactive”.
For `O=C1[C@H]2[C@@H](c3ccc(C(F)(F)F)cc3)N[C@]3(CCCN(Cc4ccc(Br)cc4)C3=O)[C@H]2C(=O)N1Cc1ccccc1`, the Potency result was “inactive”.
Consider `Cc1ccnc(SC2CC(=O)N(c3ccccc3)C2=O)n1` (stereo unspecified), for which the Potency result is “inactive”.
Take `O=C(Nc1cccn(Cc2ccccc2Cl)c1=O)NC1CCCCC1`: the Potency result was “inactive”.
Take `O=C(CSc1oc(-c2ccccc2)nc1S(=O)(=O)c1ccc(Br)cc1)NC1CCCCC1`: the Potency entry is “inactive”.
For the molecule `CS(=O)(=O)/C(C#N)=C/c1cccn1S(=O)(=O)c1ccc([N+](=O)[O-])cc1`, the Potency entry is “inactive”.
The value for `COCCNc1nc(N)c([N+](=O)[O-])c(N2CCCCCC2)n1` was “inactive”.
Consider `N#Cc1ccc(OCC(=O)Nc2nc(-c3ccccn3)cs2)cc1`, for which the Potency entry is “inactive”.
With `CC1(C)Cc2cccc(OCC(=O)NCc3ccccc3)c2O1` the entry was “inactive”; with `CN(C)c1ccc(/C=c2\[nH]c(=O)/c(=C/c3ccc(N(C)C)cc3)[nH]c2=O)cc1`, “inactive”; with `CC(C)CCNC(=O)c1[nH]c(C(F)(F)F)nc1-c1ccccc1`, “inactive”.
In the case of `Cc1ccc(OCCSc2nc3ccc(NC(=O)COc4ccc(C)cc4)cc3s2)cc1`, the Potency entry was “inactive”.
The value for `CCOC(=O)Cn1c(SC)nc2sc3c(c2c1=O)CC(C)(C)OC3` was “inactive”.
For the molecule `CCOC(=O)N1C(=O)C[C@](Sc2ccc(C)cc2)(C(=O)OC)[C@H]1c1ccccc1`, the Potency result was “inactive”.
The value for `C[C@H](NC(=O)[C@@H]1CCCN1C(=O)[C@@H]1CCCN1C(=O)c1ccccc1)c1ccccc1` was “inactive”; that for `Cc1ccc([C@H]2C[C@H](O)[C@@H](n3cc(COC(=O)c4ccccc4)nn3)CN2C(=O)C2CCCCC2)cc1` was “inactive”; that for `O=C(N/N=C/c1cccc(Br)c1)c1ccc(N2CCCC2=O)cc1` was 16.4 µM (active).
Consider `CC1(C(=O)Nc2cccc(Oc3ccccc3)c2)CCN1Cc1ccccc1Cl` (stereo unspecified), for which the Potency entry is “inactive”.
The value for `CCOc1ccc(Br)cc1S(=O)(=O)Nc1cccc(S(=O)(=O)N(CC)CC)c1` was “inactive”; that for `O=C(Nc1cc2ccccc2oc1=O)C1CCCCC1` was “inactive”; that for `O=S(=O)(c1cccs1)N1CCc2ccccc2C1` was “inactive”.
Regarding `CCCCN1CC(N2CCN(Cc3cccc(C)c3)CC2)CS1(=O)=O` (stereo unspecified), the Potency result is “inactive”.
Consider `Cc1nn(Cc2ccc(C(=O)N3N=C(C(F)F)CC3(O)C(F)F)cc2)c(C)c1[N+](=O)[O-]` (stereo unspecified), for which the Potency is 8.2 µM (active).
With `CC(=O)N1Cc2cc(C(=O)NCc3cccc(F)c3)nc(-c3cccc(C4=CCCCC4)c3)c2[C@H]1CCO`, the Potency entry is “inactive”.
With `CCN(C(=O)CSc1nnc(-c2ccncc2)o1)c1ccccc1`, the Potency entry was “inactive”.
For `C[C@@H]1CN([C@H](C)CO)C(=O)CCCn2cc(nn2)CO[C@H]1CN(C)S(=O)(=O)c1ccc(Oc2ccccc2)nc1`, the Potency result is “inactive”.
The value for `CCC1=NN(C(=O)Cc2ccc([N+](=O)[O-])cc2)C(O)(c2ccc(Br)cc2)C1` (stereo unspecified) was 13 µM (active); that for `CCOC(=O)C1CCCN(C(=O)c2cc(-c3cccs3)oc2C)CC1` (stereo unspecified) was “inactive”; that for `CC(C)CCNC(=O)CSc1nc2ccccc2nc1Cc1ccc(Cl)cc1` was “inactive”.
With `CC(C)Cc1ccc(S(=O)(=O)N2CCN(C(=O)c3ccco3)CC2)cc1`, the Potency is 7.31 µM (active).
`Cc1ccc(NC(=O)CNCc2ccccn2)cc1S(=O)(=O)N(C)C`: the Potency entry was “inactive”.
With `O=c1c(-c2cccc(Cl)c2)c[nH]n1-c1ccccc1`, the Potency entry was “inactive”.
Consider `CN(C)C1=C2C=CC=CC2/C(=C2/C=Cc3ccccc32)C=C1` (stereo unspecified), for which the Potency entry is “inactive”.
Consider `CCOc1ccc(-c2nonc2NC(=O)c2oc3ccc(C)cc3c2C)cc1OCC`, for which the Potency entry is “inactive”.
As for `COc1ccc(NC(=O)CN(C)C(=O)c2cc(C)oc2C)cc1`, the Potency result is “inactive”.
As for `O=C1NC(O)CCN1C1CC(O)C(CO)O1` (stereo unspecified), the Potency entry is “inactive”.
With `CC(=O)c1ccc(Nc2nc(C(N)c3ccccc3)cs2)cc1` (stereo unspecified) the entry was “inactive”.
Consider `Brc1ccc2ncnc(NCc3cccnc3)c2c1`, for which the Potency result was “inactive”.
For the molecule `COc1ccc(C(=O)NC2CC(C)(C)Cc3c2cnn3-c2ccccc2)c(OC)c1` (stereo unspecified), the Potency entry was “inactive”.
As for `COc1ccc(C(C#N)=C2C=CC(=NO)c3ccccc32)cc1`, the Potency was 1.3 µM (active).
With `COc1cc(C=NC2CCCCC2)ccc1O` the entry was “inactive”.
With `CCOc1ccc(C(=O)NCC(=O)N2CCN(c3ccc(C(F)(F)F)cn3)CC2)cc1` the entry was “inactive”; with `Cc1nn(-c2ccccc2)c(C)c1/C=N/NC(=O)CSc1nc2ccccc2c(=O)n1-c1ccccc1`, “inactive”; with `Nc1nc2ncccn2c1-c1ccccc1`, “inactive”.
Regarding `CC(C)c1cc(C(=O)NC2CCCCCC2)c2ccccc2n1`, the Potency entry was “inactive”.
As to `CCn1c(C(O)c2cc(OC)ccc2OC)nc2ccccc21` (stereo unspecified), the Potency result is “inactive”.
Regarding `CCOc1ccc(NC(=O)C2CCN(S(=O)(=O)c3cc(-c4noc(C)n4)ccc3C)CC2)cc1`, the Potency result was “inactive”.
Regarding `CNc1nccc(-c2ccc(Cl)cc2)c1C#N`, the Potency was 8.2 µM (active).
On to `Nc1ccc(/C=C/c2ccnc3ccccc23)c([N+](=O)[O-])c1`, for which the Potency entry is “inactive”.
In the case of `COc1cc(S(=O)(=O)N(Cc2cccs2)C2CC2)ccc1-n1cnnn1`, the Potency was 4.61 µM (active).
For `CC(=O)NCCC(=O)Nc1cc(S(=O)(=O)N2CCOCC2)ccc1N1CCOCC1`, the Potency result is “inactive”.
The value for `CCOC(=O)C1CCN(C(=O)c2ccc3c(=O)n4nc(Nc5ccccc5CC)sc4nc3c2)CC1` was “inactive”; that for `COc1cc(OC)c(OC)cc1/C=C1\C=Cc2ccccc21` was “inactive”; that for `COc1ccc(C)c(Cn2c(-c3nonc3N)nc3ccccc32)c1` was 2.31 µM (active).
The value for `COc1ccc([N+](=O)[O-])cc1NC(=O)CCc1ccccc1` was “inactive”.
